Cardio protect – myocardial damage modulation in H9c2 cells; H9c2 cardiomyocytes, H2O2 injury protection, ATPLite, 2 h; protection from H2O2 cell death, % at 20 µM; actives 0.63% (n = 360,000);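 active = compounds giving at least 50% protection of heart cells from peroxide-induced death in the single-dose screen, raw or plate-pattern-corrected value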
aDG glyco up – increases alpha dystroglycan glycosylation; Pro5-aDG cells, alpha-DG glycosylation AlphaScreen (IIH6); 0% Pro5, 100% B10-LARGE cell signal; activation, % at 10 µM; actives 0.22% (n = 360,000);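 active = activation of at least 8% versus controls, or a plate z-score of at least 8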;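 note: Pro5 are CHO cells carrying HIG-tagged alpha-DG that lacks glycosylation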
MPTP inh – inhibitors of mitochondrial permeability transition pore; isolated mouse mitochondria, Ca2+ swelling absorbance, 30 min; inhibition, % at 10 µM; actives 1.4% (n = 360,000); AID 602449;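 active = inhibition of 50% or more, scaled per plate between neutral and stimulator controls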
CR mimetic SO – caloric restriction mimetics inhibiting age-related superoxide in yeast | actives 0.18% (n = 330,000) | superoxide response (% of plate mean), % at 10 µM | S. cerevisiae aged cells, superoxide DHE fluorescence; stronger effect = lower value;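 active = superoxide response under a set limit, about three screen SD below normal, cut at about 65% in these data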;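 note: yeast aged for seven days with compound at 30 °C before DHE staining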
FAS-TE inh – blocks the thioesterase domain of human fatty acid synthase | P49327 | actives 0.67% (n = 360,000) | inhibition, % at 15 µM | recombinant FAS-TE, OMFH fluorogenic substrate, fluorescence endpoint;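 active = compounds whose normalised, plate-corrected inhibition of enzyme fluorescence in the single-dose primary screen is 50% or more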
Mot1-301 SUMO – SUMOylation pathway inhibition by Mot1-301 growth rescue; growth rescue, % at 18.8 µM; S. cerevisiae Mot1-301 growth rescue, ATP luminescence, 38.5C; percent above DMSO median, 100 means doubled; actives 1% (n = 320,000);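 active = every valid replicate shows activation above 250% relative to neutral control wells; inactive = the rest, any valid replicate at or below 250%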
CR mimetic CP – yeast aging superoxide inhibition, cherry pick confirmation. AID 434994. actives 1% (n = 850). shares compounds with CR mimetic SO. S. cerevisiae aging, superoxide DHE fluorescence; stronger effect = lower value. superoxide response (% of plate), % at 10 µM;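 active = superoxide signal below 65% of the plate average of sample wells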;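 note: cells aged with compound for 7 days at 30 degrees C before staining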
DHE fluor count – counter-screen for compounds affecting DHE oxidation and fluorescence in yeast. shares compounds with CR mimetic SO. S. cerevisiae BY4741, flow cytometry; stronger effect = lower value. fluorescence response, % at 10 µM. 850 tested, under 10 active;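 active = fluorescence response below 15%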;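 note: lower means stronger quenching of DHE signal or ROS scavenging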
Large screens that a line does not name were inactive (follow-up assays come after a bar, where shown). Only some compounds are listed: those with a hit (about 3.8% of all), similar ones and a draw of the others.

O=C(C[C@@H]1C=C[C@H](NS(=O)(=O)c2ccccc2F)[C@@H](CO)O1)NCCCN1CCOCC1	none (no result: Cardio protect, CR mimetic SO, FAS-TE inh, Mot1-301 SUMO)
O=C(NCc1nc2ccccc2[nH]1)c1ccc(Cl)c(S(=O)(=O)N2CCCC2)c1	none
[O-][n+]1c2ccccc2[n+]([O-])c2cc(O)ccc21	CR mimetic SO 51 | CR mimetic CP 61 | DHE fluor count inactive
Cn1c(=O)c2[nH]c(-c3cccnc3)nc2n(C)c1=O	CR mimetic SO 58 | CR mimetic CP inactive | DHE fluor count inactive
O=S(=O)(c1cccc(Br)c1)N1CCN(c2ncnc3scc(-c4ccccc4)c23)CC1	none (no result: CR mimetic SO, Mot1-301 SUMO)
O=C(NC1CCCCC1)C(c1ccncc1)N(C(=O)c1csnn1)c1ccccc1F (configuration not stated)	CR mimetic SO 65 | CR mimetic CP inactive | DHE fluor count inactive
O=C(CSc1ccc(-c2ccccn2)nn1)Nc1ccc(F)c(F)c1	none | CR mimetic CP inactive | DHE fluor count inactive
CCOC(=O)c1ccc(NC(=O)CSc2ccc(-c3ccccn3)nn2)cc1	none | CR mimetic CP inactive | DHE fluor count inactive
O=C(NC(=O)N1CCCC1)c1csnn1	CR mimetic SO 64 | CR mimetic CP inactive | DHE fluor count inactive
O=C(NCCCN1CCCC1=O)c1cc(S(=O)(=O)N2CCOCC2)ccc1Cl	none
O=S(=O)(NCc1ccco1)c1ccccc1Br	none
COc1ccc(CCNC(=O)c2ccc(OCC(=O)N3CCOCC3)c(OC)c2)cc1OC	CR mimetic SO 64 | CR mimetic CP inactive | DHE fluor count inactive
COCCCN1C(=O)N(c2ccccc2)C(=O)C1CC(=O)Nc1ccc(F)cc1 (configuration not stated)	CR mimetic SO 62 | CR mimetic CP inactive | DHE fluor count inactive
COc1ccccc1-c1nnc(NC(=O)c2ccc(S(=O)(=O)N3CCOCC3)cc2)o1	none | CR mimetic CP inactive | DHE fluor count inactive
CC1OC(C(C)(C)C)CC2=C1C(=O)OC(C)(C)O2 (configuration not stated)	none (no result: Cardio protect, CR mimetic SO, Mot1-301 SUMO)
CCc1nonc1NC(=O)c1oc2c(C)c(C)ccc2c1C	CR mimetic SO 43 (no result: Mot1-301 SUMO) | CR mimetic CP inactive | DHE fluor count inactive
COc1ccc([C@H]2N[C@]3(CCCN(Cc4ccc(C)cc4)C3=O)[C@H]3C(=O)N(Cc4ccccc4)C(=O)[C@@H]23)cc1	none (no result: CR mimetic SO, Mot1-301 SUMO)
NS(=O)(=O)c1cccc(NC(=O)CSc2nc3nc(-c4cccs4)cc(C(F)(F)F)c3c(=O)[nH]2)c1	none
O=C(Cc1ccccc1)NCC(=O)Nc1ccccc1Br	none
Cc1ccccc1NS(=O)(=O)c1ccc(C(=O)NCC(C)(C)N2CCOCC2)cc1	none
COc1ccc(N2CCN(C(=O)c3cccnc3)CC2)c([N+](=O)[O-])c1	none | CR mimetic CP inactive | DHE fluor count inactive
COCc1nnc(NC(=O)c2ccc(S(=O)(=O)N3CCOCC3)cc2)o1	none | CR mimetic CP inactive | DHE fluor count inactive
O=C(/C=C/c1ccc(OC2CSC2)cc1)c1ccc(Cl)cc1	CR mimetic SO 63 | CR mimetic CP inactive | DHE fluor count inactive
COc1ccc(F)cc1S(=O)(=O)Nc1ccc(C)cc1	none | CR mimetic CP inactive | DHE fluor count inactive
O=C(c1cccc(F)c1)N1CCN(c2cccc(C(F)(F)F)c2)CC1	none | CR mimetic CP inactive | DHE fluor count inactive
CC(OC(=O)/C=C/c1ccco1)C(=O)Nc1cccc([N+](=O)[O-])c1 (configuration not stated)	none
CCc1nn(C(C)C(=O)NCc2cccc(Cl)c2)c(=O)c2cc3occc3n12 (configuration not stated)	none
O[C@@H]1CN(CC2CCCCC2)[C@@H](c2ccccc2)C[C@H]1n1cc(C2CC2)nn1	none (no result: CR mimetic SO, Mot1-301 SUMO)
Cc1ccc(C2=CC(=O)C[C@H](c3ccc(F)cc3)C2)cc1	none
OCCOCCn1c2ccccc2c2ccccc21	none | CR mimetic CP inactive | DHE fluor count inactive
CCc1ccccc1NC(=O)Cn1nc(C)n2cccc2c1=O	CR mimetic SO 63 | CR mimetic CP inactive | DHE fluor count inactive
O=C(c1cn(-c2ccccc2)nc1-c1cccs1)N1CCN(c2ccccc2)CC1	none
Nn1c(SCC(=O)Nc2ccc(F)cc2F)nnc1C1CCCCC1	none | CR mimetic CP inactive | DHE fluor count inactive
COc1cc(-c2nnc(NC(=O)c3ccc(S(=O)(=O)N4CCOCC4)cc3)o2)cc(OC)c1OC	none (no result: Cardio protect, aDG glyco up, MPTP inh, FAS-TE inh)
Cn1cc(CN2CCCC(C(=O)Nc3cccc(-c4cc5ccccc5[nH]4)c3)C2)cn1 (configuration not stated)	none
O=C(COC(=O)CCS(=O)(=O)c1ccc(F)cc1)NC1CCCCC1	none
COc1ccc(Br)c(-c2nc(CS(=O)(=O)c3ccc(F)cc3)no2)c1	none
COCCNc1nc(Nc2ccc(Cl)cc2F)c2sccc2n1	none (no result: CR mimetic SO, Mot1-301 SUMO)
CC(=O)c1ccc(NS(=O)(=O)c2ccccc2)cc1	none | CR mimetic CP inactive | DHE fluor count inactive
Nc1nc(SCc2ccc(Br)cc2)n[nH]1	CR mimetic SO 49 | CR mimetic CP inactive | DHE fluor count inactive
CC(=O)COc1nc2c(c(-c3ccco3)c1C#N)CCc1ccccc1-2	CR mimetic SO 65 (no result: Cardio protect, aDG glyco up, MPTP inh, FAS-TE inh) | CR mimetic CP inactive | DHE fluor count inactive
CCN(CC)S(=O)(=O)N1CCC(C(=O)NC2CCCC2)CC1	CR mimetic SO 64 | CR mimetic CP inactive | DHE fluor count inactive
CCCNC(=O)CSc1nnc(-c2ccc(F)cc2)o1	none | CR mimetic CP inactive | DHE fluor count inactive
O=C(O)C1C(c2ccccc2)c2ccccc2C(O)C1CO (configuration not stated)	none (no result: CR mimetic SO, Mot1-301 SUMO)
COc1ccc(S(=O)(=O)N2CC=C(C(=O)NC3CCCC3)CC2)cc1	CR mimetic SO 63 | CR mimetic CP inactive | DHE fluor count inactive
CCc1nnc(/N=C/c2c(O)n(-c3ccc(Cl)cn3)c(=O)c3ccccc23)s1	none
O=C(CSc1ccc(-c2ccccn2)nn1)Nc1ccc(F)cc1F	none | CR mimetic CP inactive | DHE fluor count inactive
O=C(CSc1nc2ccccc2o1)N1CCN(S(=O)(=O)c2ccc3ccccc3c2)CC1	CR mimetic SO 64 | CR mimetic CP inactive | DHE fluor count inactive
COC(=O)C1C(=O)C=C(Nc2ccc(F)cc2)CC1c1ccc(OC)cc1 (configuration not stated)	CR mimetic SO 65 | CR mimetic CP inactive | DHE fluor count inactive
O=C(CSc1ccc(-c2cccnc2)nn1)Nc1ccc(F)cc1F	none
COc1ccc(CN(CC(=O)NCc2ccc(F)cc2)C(=O)CCC(=O)Nc2ccccn2)cc1	none
O=C1COc2ccc(C(=O)NCc3ccc4c(c3)OCO4)cc2N1	CR mimetic SO 64 | CR mimetic CP inactive | DHE fluor count inactive

Screening results (PubChem)
